Compounds with a hit are over-represented: about 10% of the library has one in this group of screens.
GLA spleen mod = inhibitors or activators of human alpha-galactosidase in spleen homogenate; AID 2107; 240,000 compounds, 0.008% hits; P06280; Potency, µM (highest dose often 80 µM), usual class: inhibitors; human spleen homogenate, 4MU-alpha-Gal fluorescence, 40 min
Target sequence (P06280 32-429 limits assumed): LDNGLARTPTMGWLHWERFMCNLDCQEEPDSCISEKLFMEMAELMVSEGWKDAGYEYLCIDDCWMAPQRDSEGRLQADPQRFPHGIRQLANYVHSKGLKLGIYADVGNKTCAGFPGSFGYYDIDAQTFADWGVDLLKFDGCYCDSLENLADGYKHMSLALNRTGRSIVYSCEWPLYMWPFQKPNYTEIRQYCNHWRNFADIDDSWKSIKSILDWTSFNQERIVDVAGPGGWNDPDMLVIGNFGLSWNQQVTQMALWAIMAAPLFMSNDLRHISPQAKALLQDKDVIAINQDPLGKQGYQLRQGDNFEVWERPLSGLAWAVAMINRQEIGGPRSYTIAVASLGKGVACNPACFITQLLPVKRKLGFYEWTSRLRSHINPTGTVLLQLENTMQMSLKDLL
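Human spleen homogenate (1 ug) as enzyme source, 4-methylumbelliferyl-alpha-D-galactopyranoside 1 mM final, citrate/phosphate pH 5.0 with 0.01% Tween-20. Compounds 40 min at 37C, NaOH/glycine stop; fluorescence Ex 365/Em 440, Hill-fit AC50.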
PNC assembly inh = inhibitors of perinucleolar compartment assembly. PC3M PTB-GFP, PNC prevalence imaging, 16 h; stronger effect = lower value. activity change (PNC), negative = inhibition, % at 10 µM. 140,000 compounds, 3.1% hits;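 active means readout at or below -70, meaning at least 70% loss of cells showing the perinucleolar compartment, a nuclear body marking cancer cells; inconclusive means readout between -30 and a set limit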
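PC3M cells stably expressing PTB-GFP, 750–1000 cells/well, treated 16 h at 37 °C with compound (23 nl of library stock), in duplicate. After paraformaldehyde fixation and Hoechst stain, imaged at 20x; PNC prevalence scored by image analysis.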
ALDH1A1 inh = blocks purified human ALDH1A1 activity | P00352 | Purified ALDH1A1, NADH fluorescence, propionaldehyde substrate | Potency, µM (top dose mostly 75.3 µM), hits mostly inhibitors | 220,000 compounds, 7.3% hits | AID 1030; active means well fitted inhibition curve with a large enough effect, not every such curve was filed as active; inconclusive means small, poorly fitted or top-dose-only effect, or another doubt; inactive means no such curve, though single readings can be large or run the other way
HPGD block = blocks human HPGD enzyme activity; purified HPGD, NADH fluorescence kinetic, PGE2 substrate; Potency, µM, usual class: inhibitors; 150,000 compounds, 4.3% hits; AID 894; active means well fitted inhibition curve with a large enough effect, not every such curve was filed as active; inconclusive means small, poorly fitted or top-dose-only effect, or another doubt; inactive means no such curve, though single readings can be large or run the other way
Target sequence (P15428 whole entry, looked up): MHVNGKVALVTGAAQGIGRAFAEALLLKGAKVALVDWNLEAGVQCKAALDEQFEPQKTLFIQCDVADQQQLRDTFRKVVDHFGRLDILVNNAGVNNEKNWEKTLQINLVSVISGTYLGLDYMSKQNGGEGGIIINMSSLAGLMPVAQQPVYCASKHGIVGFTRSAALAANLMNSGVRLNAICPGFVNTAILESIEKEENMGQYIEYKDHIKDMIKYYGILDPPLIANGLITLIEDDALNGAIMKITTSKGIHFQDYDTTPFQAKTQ
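20 nM HPGD preincubated 15 min at room temperature with compound in 50 mM Tris-HCl pH 8, 0.01% Tween 20. Started with 1 mM NAD+ and 30 uM prostaglandin E2; NADH fluorescence (360/450 nm) read 5 times over 30-s intervals, last minus first.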
12-hLO inh = 12-hLO (ALOX12) enzyme inhibition; AID 1452; purified 12-hLO, xylenol orange hydroperoxide absorbance; P18054; 150,000 compounds, 0.12% hits; Potency, µM (highest dose often 57.1 µM), most hits filed as inhibitors; further: nearly all actives have a fitted effect of over 55% in size
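Hydroperoxide formation by human 12-lipoxygenase from 40 uM arachidonic acid was followed colorimetrically via ferric-xylenol orange complex, using the 573/405 nm absorbance ratio. Enzyme concentration was 150 nM, with 30 min reaction at room temperature.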
GLA inh pH 4.5 = inhibitors of human alpha-galactosidase A at pH 4.5. P06280. purified enzyme, 4-MU-alpha-Gal fluorescence, pH 4.5. activity change, negative = inhibition, % at 105 µM. 230,000 tested, under 10 active. AID 1467
Numbers stand for hits; – = inactive; ? = inconclusive; · = no result given; ! = a repeat was not active; [ ] = dose if it differs, or a comment. Unless noted, the call rests on the fitted dose curve; in most records, active means well fitted curve in the direction sought with a large enough effect; inconclusive means small, poorly fitted or top-dose-only effect, or another doubt; inactive means no such curve, though single readings can be large; an effect the other way counts as inactive or inconclusive.

SMILES	GLA spleen mod	PNC assembly inh	ALDH1A1 inh	HPGD block	12-hLO inh	GLA inh pH 4.5
O=CN1CCc2c([nH]c3ccccc23)C1c1cccc2cccnc12 (stereo not given)	–	·	–	–	·	–
COC(=O)[C@@]1(Cc2ccccc2-c2ccco2)C=C[C@H](C)[C@@H](c2ccccc2)N1C(=O)C(F)(F)F	–	·	–	–	·	–
Cc1ccccc1CN(c1ccc(C(=O)N/N=C/c2ccc(OCC(N)=O)cc2)cc1)S(C)(=O)=O	–	·	–	·	·	–
O=C(NCC1CCCO1)C1CCCN1C(=O)NC1CCCCC1 (stereo not given)	–	–	–	–	–	–
C[C@@H]1NCC[C@H](CC(=O)O)[C@H]1CC(=O)O	·	·	–[13.5 µM]	–	–[11.4 µM]	·
CCOC(=O)c1sc(NC(=O)CSc2ccccn2)c(C#N)c1C	–	–	25µM	–	–	–
CCOC(=O)CC(NC(=O)Cn1nnc(-c2ccccc2)n1)c1ccc(OC)cc1 (stereo not given)	–	·	–	·	·	–
COC(=O)C1=C(C)Nc2nnnn2C1c1ccccc1Cl (stereo not given)	–	?	2.51µM	–	–	–
Cn1c(SCc2nnc3n2CCCCC3)nc2ccccc21	–	–	–	25.1µM	–	–
Cc1cc(SCC(=O)N(C)C2CCS(=O)(=O)C2)nc2c(C)cccc12 (stereo not given)	–	·	–	·	·	–
Cc1ccc(C2C3=C(CC(C)(C)CC3=O)NC3=C2C(=O)c2ccccc23)cc1 (stereo not given)	–	–	–	–	–	–
Cc1ccccc1NC(=O)CN1C(=O)S/C(=C\c2ccc(-c3cc(C(=O)O)ccc3C)o2)C1=O	–	·	28µM	·	·	–
CC1CCCC(C)N1C(=O)Cn1c(SCC(=O)Nc2ccc3c(c2)OCO3)nc2ccccc21 (stereo not given)	–	?	5µM	–	–	–
Cc1cc[n+](-c2nc([O-])sc2/C=N/Nc2ccc([N+](=O)[O-])cc2)cc1	–	–	14.1µM	–	–	–
CCOc1ccc(NC(=O)CCC(=O)NNC(=O)Nc2ccc(Cl)cc2)cc1	–	·	–	·	·	–
Cc1cc(C)nc(SCc2ccc(C(=O)NN=C3CCCC3)cc2)n1	–	·	2.8µM	·	·	–
O=C(c1ccccc1Cl)N1CCNCC1	–	–	–	–	–	–
CC/C(=N/Nc1ccc(Cl)cc1)c1cnnc(SC)n1	–	–	10µM	–	–	–
Cc1cc(C)c2c(CC(=O)O)coc2c1	–	–	–	20µM	–	–
COc1ccc2ncc(S(=O)(=O)c3ccccc3)c(N3CCN(c4ccccc4)CC3)c2c1	–	–	?	?	–	–
O=C(NCc1nc2ccccc2[nH]1)c1cccs1	–	-87	–	–	–	–
COC(=O)c1c(NC(NC(=O)c2ccccc2)(C(F)(F)F)C(F)(F)F)sc2c1CCN(C)C2	–	–	?	–	–	–
CCCN1CCN(C(=S)NCc2ccc(Cl)cc2)CC1	–	·	–	·	·	–
O=C(O)C/C=C\CC(=O)O	·	·	–[13.5 µM]	–	–[11.4 µM]	·
CC(OC(=O)c1nsc(Cl)c1Cl)C(=O)NCc1ccco1 (stereo not given)	–	–	–	–	–	–
SMILES	GLA spleen mod	PNC assembly inh	ALDH1A1 inh	HPGD block	12-hLO inh	GLA inh pH 4.5
Cc1ccc(O)c(N=Nc2ccccc2)n1	–	·	?	22µM!	–	–
CCOc1ccccc1NC(=S)Nc1ccc(S(N)(=O)=O)cc1	–	·	–	·	·	–
COc1ccc(S(=O)(=O)N(C(=O)c2ccco2)c2cc3sc(=O)oc3c3ccccc23)cc1	–	?	25µM	?	?	–
Cc1cccc(-n2cc(C#N)c(=O)[nH]c2=O)n1	–	?	–	–	–	–
Cc1cc(C(=O)N/N=C2\CCCC(=O)C2)c2ccccc2n1	–	–	–	–	–	–
Cc1ccc(C(=O)c2nocc2C(=O)c2cccs2)cc1	–	–	3.2µM	22µM	–	–
COc1cc(/C=C(/C#N)C(=O)Nc2ccccc2)ccc1OCc1ccc(C(=O)O)cc1	–	·	22µM	·	·	–
COc1ccccc1CNc1ncnc2ccc(-c3ccccc3C#N)cc12	–	·	?	·	·	·
CC[C@H](C)[C@H](NC(=O)[C@H](CC(C)C)NC(=O)[C@@H](N)CO)C(=O)NCC(=O)N[C@@H](CCCN=C(N)N)C(=O)N[C@@H](CC(C)C)C(=O)O	–	·	·	·	·	·
CCNc1ccc(C(=O)NN=C2CCCC2)cc1[N+](=O)[O-]	–	·	2.2µM	·	·	–
COc1ccc2cccc(N3CCN(CCNC(=O)c4ccc(F)cc4)CC3)c2c1	–	·	?	?	–	–
CC(/C=C/c1ccco1)=N/NC(=O)c1ccc(C)nc1	–	·	·	·	·	–
CCCn1c(N2CCN(CC(=O)c3c[nH]c4ccccc34)CC2)nc2c1c(=O)[nH]c(=O)n2C	–	–	13µM	–	–	–
COc1ccccc1OCCC(=O)OCC(=O)NC(C)c1ccccc1 (stereo not given)	–	-84	–	–	–	–
COc1ccc(-n2c(Cc3cccn3C)nnc2SCC(=O)Nc2cccc(NC(C)=O)c2)cc1	–	–	?	–	–	–
COc1ccccc1OCCC(=O)OCC(=O)Nc1ccc(Br)cc1	–	–	–	–	–	–
OCCN1CCN(C(=S)c2ccc(Cl)cc2)CC1	–	?	16µM	16µM	–	–
CCN(CC(=O)NCc1cccs1)S(=O)(=O)c1cccc(C(C)=O)c1	–	-83	–	–	–	–
CC(=O)Nc1ccc(N2C(=O)CC(N3CC(C)OC(C)C3)C2=O)cc1 (stereo not given)	–	–	7.9µM	–	–	–
CC(=O)N1CCc2cc(C(=O)CN3CCCN(Cc4ccc(F)cc4)C3)ccc21	–	–	?	–	–	–
COC(=O)Cc1c[nH]c2cccc(OCC(O)CN(Cc3ccc([N+](=O)[O-])cc3)C(C)(C)C)c12 (stereo not given)	–	?	25µM	–	–	–
CCCOc1ccc(N2C(=O)CC(N3CCCC(C(=O)N4CCCC4)C3)C2=O)cc1 (stereo not given)	–	?	18µM	–	–	–
CCN1C(=O)c2ccccc2S(=O)c2ccc(C(=O)N3CCN(C(=O)c4ccco4)CC3)cc21 (stereo not given)	–	?	8.91µM	–	–	–
O=c1c2cc(-c3ccccc3)sc2ncn1-n1cccc1	–	–	–	–	–	–
COc1cccc(-c2cncnc2N(C)Cc2ccco2)c1	–	·	?	·	·	·
SMILES	GLA spleen mod	PNC assembly inh	ALDH1A1 inh	HPGD block	12-hLO inh	GLA inh pH 4.5
COc1cc(C(=S)N(C)C)ccc1O	–	–	10µM	18µM	–	·
COc1cc(/C=N/NC(=O)c2ccc(CSc3nc4ccccc4[nH]3)cc2)cc(OC)c1OC	–	-85	?	?	–	–
Cc1ccc(NC(=O)CCNC(=O)c2ccccc2Cl)cc1S(=O)(=O)N(C)C	–	?	–	–	–	–
O=C(c1ccco1)N1CCC2(CC1)CCN(c1ccccn1)CC2	–	·	?	–	–	·
NS(=O)(=O)c1ccc(NC(=S)NC(=O)c2ccc3c(c2)OCO3)cc1	–	·	?	·	·	–
Cn1c(=O)c2[nH]c(-c3ccccc3)c(O)c2n(C)c1=O	–	–	11µM	?	–	–
Cc1ccsc1CN(C)Cc1nc(C2CC2)no1	–	·	–	·	·	–
CCCCNC(C(=O)Nc1ccc(Cl)c([N+](=O)[O-])c1)c1ccccc1 (stereo not given)	–	–	5.01µM	–	–	–
Oc1ccc2ccccc2c1/C=N/Nc1ccccc1	–	–	18µM	?	–	–
CC(Sc1nnc(NCc2ccccc2)s1)C(=O)Nc1ccc2c(c1)C(=O)c1ccccc1C2=O (stereo not given)	–	–	2.8µM	14µM	–	–

Assay outcomes: PubChem, National Center for Advancing Translational Sciences (NCATS)
